Laboratory results from PubChem BioAssay AID372 (MTDP, 2006).
About 770 (0.77%) of roughly 100,000 compounds were called active. Many of the other results were omitted from the sample, so actives are more common in it than they were. Unmarked numbers belong to inactive results. Cut-off read from the data, not from the text of the source: active = inhibition above about 50%; inactive = the rest.

molecular target: Gag-Pol polyprotein (Human immunodeficiency virus type 1 group M subtype B (isolate HXB2)) (UniProt P04585); assay: RNase H inhibition, HIV 1 Gag Pol polyprotein, FRET biochemical assay, screening (AID 372); conditions: HIV-1 RT RNase H, FRET RNA/DNA substrate fluorescence; at 10 µM; hits give high values

Q: With `Cc1cc(Oc2cc(NC(=O)c3cc(-c4ccccc4)nc4ccccc34)cc([N+](=O)[O-])c2)ccc1Cl` as the molecule, how does the inhibition read?
A: 0%

Q: With `COc1cccc(C(=O)N2c3cc(OC)ccc3-c3c(ssc3=S)C2(C)C)c1` as the molecule, how does the inhibition read?
A: 54% (active)

Q: Which inhibition does the source give for `COc1ccc(CC(=O)Nc2ccc(Br)c(C)c2)cc1OC` here?
A: 12%

Q: For `CCN(CC)c1nc2c(s1)C(=O)CC(C)(C)C2`, which inhibition is on record?
A: 0%

Q: Which inhibition does the source give for `COc1ccc(C2=CC(=O)c3ccccc3C2=O)cc1` here?
A: 40%

Q: How did the inhibition turn out when `CCOC(=O)COc1ccc(C=O)cc1OCC` was run?
A: 0%

Q: Which inhibition does the source give for `O=C(Nc1ccc2oc(-c3ccccc3F)nc2c1)C(Cl)(Cl)Cl` here?
A: 8%

Q: `O=c1c2cc([N+](=O)[O-])ccc2[nH]c2c1[nH]c1ccccc12` was tested. Which inhibition did it give?
A: 33%

Q: How did the inhibition turn out when `COc1ccccc1CNc1cccc(F)c1` was run?
A: 0%

Q: For `O=C1NC(=O)C(=Cc2cccn2-c2ccccc2)C(=O)N1`, which inhibition is on record?
A: 29%

Q: For `CCOC(=O)c1ccccc1NC(=O)COc1ccc(Cl)cc1C`, which inhibition is on record?
A: 50% (active)

Q: `COc1ccc(-n2sc3c(c2=S)-c2ccc(OC)cc2NC3(C)C)cc1` was tested. Which inhibition did it give?
A: 15%

Q: `N#Cc1c(-c2cccc(Br)c2)c(C#N)c2nc3ccccc3n2c1N` was tested. Which inhibition did it give?
A: 9%

Q: Which inhibition does the source give for `C/C(=N\NC(=O)c1cc(C2CC2)[nH]n1)c1ccc(C)cc1` here?
A: 8%

Q: Which inhibition does the source give for `Cc1ccc(-c2nc3ccccc3[nH]2)cc1NC(=O)c1cc2ccccc2o1` here?
A: 8%

Q: How did the inhibition turn out when `COc1cc(/C=N/NC(=O)COc2ccc(Cl)cc2Br)cc(Br)c1O` was run?
A: 24%

Q: With `Cc1ccc(N=C2NC(=O)/C(=C/c3ccc(-c4cc([N+](=O)[O-])ccc4Cl)o3)S2)cc1Cl` as the molecule, how does the inhibition read?
A: 25%

Q: Which inhibition does the source give for `Cc1ccc(OCC2CNC(=O)O2)cc1` (stereo unspecified) here?
A: 10%

Q: Which inhibition does the source give for `CCOC(=O)c1[nH]c(C)c(C(=O)N/N=C/c2ccc(-c3ccc(Cl)cc3)o2)c1C` here?
A: 18%

Q: How did the inhibition turn out when `CCCCOc1ccc(NC(=O)/C=C/c2ccc(OC)c(OC)c2)cc1` was run?
A: 3%

Q: With `CCN(CC)CCOc1c(Cl)cc(C)cc1Cl` as the molecule, how does the inhibition read?
A: 2%

Q: Which inhibition does the source give for `O=C(N/N=C/c1ccc(/C=N/NC(=O)c2cccc([N+](=O)[O-])c2)cc1)c1cccc([N+](=O)[O-])c1` here?
A: 12%

Q: For `COc1ccc(CC(=O)Nc2ccc(Br)cc2C)cc1OC`, which inhibition is on record?
A: 50% (active)

Q: How did the inhibition turn out when `CCOc1ccc(N2C(=O)NC(=O)/C(=C\c3ccccc3)C2=O)cc1` was run?
A: 0%

Q: `CCOc1ccc(NC(=O)CC2S/C(=N\N=C(/C)c3ccc(F)cc3)NC2=O)cc1` (stereo unspecified) was tested. Which inhibition did it give?
A: 6%

Q: For `O=C(Cc1ccc(Cl)cc1)Nc1ccc2oc(-c3ccc(Cl)cc3)nc2c1`, which inhibition is on record?
A: 29%

Q: Which inhibition does the source give for `COc1ccc(-c2n[nH]c(=S)n2N=Cc2ccc(-c3ccccc3)cc2)cc1` here?
A: 45%

Q: Which inhibition does the source give for `CCOc1ccc(OCCOCCOc2ccccc2Cl)cc1` here?
A: 8%

Q: `CCOc1ccccc1NC(=O)c1c(NC(=O)c2ccco2)sc2c1CCC(C)C2` (stereo unspecified) was tested. Which inhibition did it give?
A: 7%

Q: Which inhibition does the source give for `NC(=O)CSc1nc(-c2ccccc2)c(-c2ccccc2)o1` here?
A: 37%

Q: How did the inhibition turn out when `Cc1ccc(/C=C2/SC(=O)N(CO)C2=O)cc1` was run?
A: 0%

Q: With `Cc1ccc(OCCOC(=O)Nc2ccc(Cl)c(Cl)c2)cc1` as the molecule, how does the inhibition read?
A: 46%

Q: `Cc1ccc(/C=C2\SC(=S)N(CCCC(=O)Nc3ccc(C)cc3)C2=O)cc1` was tested. Which inhibition did it give?
A: 10%

Q: `Cc1nc2sccn2c1-c1csc(Nc2ccc([N+](=O)[O-])cc2)n1` was tested. Which inhibition did it give?
A: 69% (active)

Q: `CCCC(=O)Nc1sc(C(=O)N(CC)CC)c(C)c1C(=O)OC` was tested. Which inhibition did it give?
A: 24%

Q: `Cc1ccc(C(=O)NC(=S)Nc2ccc(Cl)c(-c3nc4ccc(C)cc4o3)c2)cc1` was tested. Which inhibition did it give?
A: 15%

Q: With `Cn1c(=O)c2c(nc(Sc3nc4ccccc4o3)n2C)n(C)c1=O` as the molecule, how does the inhibition read?
A: 0%

Q: Which inhibition does the source give for `CC1(C)C(c2ccccc2)=NC(c2ccccc2F)=[N+]1[O-]` here?
A: 0%

Q: With `COc1ccccc1C(=S)N1CCOCC1` as the molecule, how does the inhibition read?
A: 70% (active)

Q: With `COc1ccccc1NC(=O)Nc1cccc2ccccc12` as the molecule, how does the inhibition read?
A: 15%

Q: How did the inhibition turn out when `N#C/C(=C\c1cccc([N+](=O)[O-])c1)c1nc(-c2cccc([N+](=O)[O-])c2)cs1` was run?
A: 6%

Q: `CCOc1ccc(NC(=O)c2c(N)sc(-c3ccccc3)c2C)cc1` was tested. Which inhibition did it give?
A: 23%

Q: `O=C(Nc1cccnc1)c1cccc(Cl)c1Cl` was tested. Which inhibition did it give?
A: 5%

Q: How did the inhibition turn out when `O=C(O)c1c(Br)c(Br)c(Br)c(Br)c1C(=O)NCCC1=CCCCC1` was run?
A: 0%

Q: How did the inhibition turn out when `CC(C)COc1ccc(C(=O)Nc2ccc3oc(-c4ccncc4)nc3c2)cc1` was run?
A: 1%

Q: Which inhibition does the source give for `COc1ccc(C2CC(C(F)(F)F)n3nc(C(=O)Nc4cc(OC)c(Cl)cc4OC)c(Cl)c3N2)cc1` (stereo unspecified) here?
A: 14%

Q: For `COc1ccccc1CNS(=O)(=O)c1ccc(Cl)cc1`, which inhibition is on record?
A: 0%

Q: With `Cc1ccc2cc(C3=C/C(=C\c4c(Cl)cccc4Cl)C(=O)O3)ccc2c1` as the molecule, how does the inhibition read?
A: 6%

Q: Which inhibition does the source give for `Cc1ccc(-n2nc3ccc(NC(=O)/C=C\c4cccc([N+](=O)[O-])c4)cc3n2)cc1` here?
A: 59% (active)

Q: How did the inhibition turn out when `O=C(Nc1nnc(SCc2ccccc2)s1)c1cccc2ccccc12` was run?
A: 3%

Q: With `O=C1C=C/C(=N\S(=O)(=O)c2ccc(Cl)c([N+](=O)[O-])c2)c2ccccc21` as the molecule, how does the inhibition read?
A: 34%

Q: Which inhibition does the source give for `COc1cc(Br)ccc1OCC(=O)N=Nc1c(O)n(C)c2c(C)cccc12` here?
A: 52% (active)

Q: `Cc1ccc(NC(=S)NC(=O)c2ccccc2F)cc1C` was tested. Which inhibition did it give?
A: 15%

Q: Which inhibition does the source give for `CC(=O)Oc1ccc(C(=O)Nc2ccc(C)cc2C(=O)O)cc1` here?
A: 4%

Q: `CCc1ncc(C(O)c2ccccc2OC)n1C` (stereo unspecified) was tested. Which inhibition did it give?
A: 5%

Q: How did the inhibition turn out when `O=C(COc1ccc(Cl)cc1Cl)Nc1ccc(NC(=O)COc2ccc(Cl)cc2Cl)cc1` was run?
A: 52% (active)

Q: For `Cc1ccc(S(=O)(=O)Nc2cc(C)c(O)c(S(=O)(=O)c3ccc(C)cc3)c2)cc1`, which inhibition is on record?
A: 18%

Q: For `Cc1ccc(C)c(OCCOc2ccc(Cl)cc2/C=C2\SC(=S)NC2=O)c1`, which inhibition is on record?
A: 63% (active)

Q: With `CN(C(=O)c1ccc(Cl)c([N+](=O)[O-])c1)c1ccccc1` as the molecule, how does the inhibition read?
A: 17%

Q: `CC(=O)c1cccc(-c2ccc(/C=C3\C(=O)NC(=O)C(C#N)=C3C)o2)c1` was tested. Which inhibition did it give?
A: 43%

Q: `O=C(NC(=S)Nc1ccc2oc(-c3ccccc3)nc2c1)c1ccccc1Cl` was tested. Which inhibition did it give?
A: 7%

Q: Which inhibition does the source give for `Cc1nc(SCC(=O)c2ccc(O)c(O)c2)c(C#N)c(CC(C)C)c1C(N)=O` here?
A: 51% (active)

Q: For `N#Cc1ccccc1COc1ccc(C=C2C(=O)NC(=S)NC2=O)cc1Br`, which inhibition is on record?
A: 46%

Q: For `O=C(Nc1ccc(O)cc1)c1ccc2c(c1)C(=O)N(c1cccc(N3C(=O)c4ccc(C(=O)Nc5ccc(O)cc5)cc4C3=O)n1)C2=O`, which inhibition is on record?
A: 54% (active)

Q: For `COc1cccc(Nc2c([N+](=O)[O-])c(=O)n(-c3ccccc3)c3ccccc23)c1`, which inhibition is on record?
A: 15%

Q: `Cc1cc(C(=O)Nc2ccc(S(=O)(=O)Nc3nccs3)cc2)ccc1[N+](=O)[O-]` was tested. Which inhibition did it give?
A: 6%

Q: `Cc1ccccc1N1C(=O)/C(=C\c2cn(CC(=O)Nc3ccccc3)c3ccccc23)C(=O)NC1=S` was tested. Which inhibition did it give?
A: 26%

Q: With `C=CCN(CC=C)CC(O)CN1C(=O)NC(C)(C)C1=O` (stereo unspecified) as the molecule, how does the inhibition read?
A: 3%

Q: How did the inhibition turn out when `O=C(Nc1ccc2oc(-c3ccc(Br)cc3)nc2c1)c1ccc(Cl)c([N+](=O)[O-])c1` was run?
A: 58% (active)

Q: `O=C(Nc1ccc2nn(-c3ccc(F)cc3)nc2c1)c1ccc([N+](=O)[O-])cc1` was tested. Which inhibition did it give?
A: 16%

Q: For `O=C1S/C(=C/c2ccc(F)cc2)C(=O)N1CNc1ccc(I)cc1`, which inhibition is on record?
A: 4%

Q: For `COc1ccccc1/C=C1/SC(=NCc2ccccc2)N(Cc2ccccc2)C1=O`, which inhibition is on record?
A: 28%

Q: With `CCOC(=O)C1=C(C)N=c2s/c(=C\c3ccc(-c4cc(C)c(C)c([N+](=O)[O-])c4)o3)c(=O)n2C1c1ccc(OC)c(OC)c1` (stereo unspecified) as the molecule, how does the inhibition read?
A: 51% (active)

Q: For `O=C(Nc1ccc(F)c(Cl)c1)c1ccncc1`, which inhibition is on record?
A: 7%

Q: `COc1ccc(C(=O)NC(=S)Nc2ccc3oc(-c4cccc(F)c4)nc3c2)cc1Br` was tested. Which inhibition did it give?
A: 56% (active)

Q: With `CCOC(=O)COc1c(Cl)cc(/C=C2\C(=O)NC(=O)N(c3ccc(F)cc3)C2=O)cc1Cl` as the molecule, how does the inhibition read?
A: 2%

Q: For `COc1ccc(C(=O)Nc2ccc3nn(-c4ccc(F)cc4)nc3c2)cc1`, which inhibition is on record?
A: 0%

Q: `COc1cccc(NC(=O)Nc2nnc(-c3ccccc3SCc3ccccc3F)s2)c1` was tested. Which inhibition did it give?
A: 23%

Q: How did the inhibition turn out when `COc1cc(C(=O)NN2C(=O)/C(=C/c3ccccc3)SC2=S)ccc1O` was run?
A: 4%

Q: `Cc1ccc(OCCOc2cccc(/C=C3/SC(=S)NC3=O)c2)cc1` was tested. Which inhibition did it give?
A: 56% (active)

Q: With `CCOC(=O)C1=C(C)N=c2s/c(=C\c3ccc(-c4ccc(Cl)c(Cl)c4)o3)c(=O)n2C1c1ccc(OC)c(OC)c1` (stereo unspecified) as the molecule, how does the inhibition read?
A: 9%

Q: How did the inhibition turn out when `CCc1nn(-c2ccccc2)c2nc(-c3ccccc3C)c3cc(OC)c(OC)cc3c12` was run?
A: 13%

Q: `CCOC(=O)C1=C(C)N=c2s/c(=C\c3ccc(Br)cc3)c(=O)n2C1c1ccc(OC)c(OC)c1` (stereo unspecified) was tested. Which inhibition did it give?
A: 0%

Q: How did the inhibition turn out when `COc1ccc(C2=C/C(=C/c3ccccc3OC)C(=O)O2)c(OC)c1` was run?
A: 2%

Q: With `COc1ccc(/C=N/NC(=O)c2cc(-c3ccc(Cl)cc3)n[nH]2)cc1` as the molecule, how does the inhibition read?
A: 14%

Q: `COc1cccc(OCCCOc2ccccc2[N+](=O)[O-])c1` was tested. Which inhibition did it give?
A: 14%

Q: How did the inhibition turn out when `O=C(Nc1ccc(F)cc1)Nc1nnc(-c2ccccc2SCc2ccccc2)s1` was run?
A: 25%

Q: With `O=C(Nc1ccccc1Cl)c1ccc(N2C(=O)c3ccccc3C2=O)cc1` as the molecule, how does the inhibition read?
A: 16%

Q: `O=C(c1cccc(Br)c1)N1N=C(c2ccc(F)cc2)CC1(O)C(F)(F)F` (stereo unspecified) was tested. Which inhibition did it give?
A: 22%

Q: With `COc1cccc(OCCOC(=O)Nc2ccc(Cl)c(Cl)c2)c1` as the molecule, how does the inhibition read?
A: 50% (active)

Q: For `O=C(Nc1ccc2ccccc2c1)C1CCCCC1`, which inhibition is on record?
A: 2%
